Laboratory results reported in PubChem BioAssay AID602357 (National Center for Advancing Translational Sciences (NCATS), 2012).
Results filed as inconclusive are left out. Activity calls are given as the source filed them. The call rests on the fitted dose curve; in most records, active means well fitted inhibition curve with a large enough effect; inconclusive means small, poorly fitted or top-dose-only effect; inactive means no such curve, though single readings can be large or run the other way.

molecular target: Luciferin 4-monooxygenase (Photinus pyralis) (UniProt P08659); test: FLuc inhibitory activity for the follow-up compounds in a biochemical assay with Km concentrations of substrate; conditions: purified FLuc, Km substrates, luminescence; series mostly up to 57.5 µM
Sequence (P08659 whole entry, looked up): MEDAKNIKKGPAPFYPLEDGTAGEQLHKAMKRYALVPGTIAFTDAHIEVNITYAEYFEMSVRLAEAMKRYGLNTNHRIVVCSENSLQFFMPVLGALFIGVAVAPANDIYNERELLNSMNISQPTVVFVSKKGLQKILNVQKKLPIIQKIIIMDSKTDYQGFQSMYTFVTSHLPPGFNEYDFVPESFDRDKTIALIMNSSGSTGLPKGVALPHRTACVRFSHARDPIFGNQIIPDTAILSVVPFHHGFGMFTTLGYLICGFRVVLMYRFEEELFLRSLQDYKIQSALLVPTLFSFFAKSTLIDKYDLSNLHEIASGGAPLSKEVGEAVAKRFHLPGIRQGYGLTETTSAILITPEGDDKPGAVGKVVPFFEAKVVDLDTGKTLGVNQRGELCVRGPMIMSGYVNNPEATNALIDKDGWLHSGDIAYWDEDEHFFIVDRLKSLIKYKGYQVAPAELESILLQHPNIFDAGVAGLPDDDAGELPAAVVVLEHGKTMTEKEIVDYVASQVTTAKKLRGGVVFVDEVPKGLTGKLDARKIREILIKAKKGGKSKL
Excerpt: NCGC Assay Overview: Firefly (Photinus pyralis) luciferase is one of the most commonly used transcriptional reporters. It is considered one of the more dynamically responsive reporters - that is, responsive to changes in reporter transcription - as it requires no post-translational modifications and is enzymatically active directly after protein synthesis (Wood, 1998). With no endogenous expression in mammalian cells and without the requirement of external excitation, it offers very little background signal, thus generally providing excellent signal to background for most assays. Previous profiling work to determine the prevalence of compounds that affect FLuc enzymatic activity (PubChem AID 411) identified that ~3% of the MLSMR library (then at ~72K) inhibited FLuc. […] Of the compounds identified in this profile that inhibited FLuc, 151 compounds were selected for further analysis, in an effort to better understand their mode of inhibiting FLuc. The assay described here confirms the FLuc inhibitory activity of the 151 compounds.
NCGC Assay Protocol Summary: Reagents: 50mM Tris acetate, pH 7.5; 10mM Mg acetate; 10uM D-luciferin (Sigma #L9504); 10uM ATP; 0.01% Tween-20; 0.05% BSA; 10nM P. pyralis luciferase (Sigma #L9506) Control compounds used were two known firefly luciferase inhibitors (3-(5-(3-chlorophenyl)-1,2,4-oxadiazol-3-yl)benzoic acid and 5-(2-fluorophenyl)-3-phenyl-1,2,4-oxadiazole), and DMSO. Three microliters containing firefly luciferase substrates in buffer (final concentrations: 50mM Tris acetate, pH 7.5, 10mM Mg acetate, 0.01% Tween-20, 0.05% BSA, 10uM D-luciferin, and 10uM ATP) are dispensed into each well of a Greiner white, solid-bottom 1536-well format plate using a flying reagent dispenser (FRD). These assay plates were then treated with 23nL of compound or DMSO using a Kalypsys pin tool, which allows for delivery of a 12-point intraplate titration of each compound to the assay plate (quantitative HTS), with a final compound concentrations ranging from approximately ~60uM to 0.3nM. One microliter of firefly luciferase in 500mM Tris-acetate buffer was then delivered by FRD to each well for a final enzyme concentration of 10nM. Luciferase activity was then measured using a ViewLux CCD imager (PerkinElmer), with an average exposure time of 2-30 seconds (2X binning, medium/high gain).

Potency, active:
COc1ccc2nc(NC(=O)c3ccc(NS(=O)(=O)c4cccs4)cc3)sc2c1 10.3 µM
O=C(O)c1ccc(NC(=O)c2cccc(NC(=O)c3cccs3)c2)cc1 9.19 µM
O=C(Cc1ccccc1)Nc1ccc(C(=O)Nc2ccccc2C(=O)O)cc1 20.6 µM
O=C(Nc1ccccc1C(=O)O)c1ccc(NC(=O)C2CCCCC2)cc1 11.6 µM
Cc1c(NC(=O)c2cccs2)cccc1-c1nc2ccccc2s1 4.11 µM
CC(=O)Oc1ccc(C(=O)Nc2ccccc2C(=O)Nc2cccc(C(=O)O)c2)cc1 6.51 µM
Nc1ccc(-c2nc3ccc(N)cc3s2)cc1 0.326 µM
COc1ccc2nc(NC(=O)Cc3cccs3)sc2c1 7.3 µM
COc1ccc2nc(NC(=O)c3ccco3)sc2c1 1.03 µM
CCCC(=O)Nc1nc2ccc(OCC)cc2s1 13 µM
CC(C)CC(=O)Nc1cccc(C(=O)Nc2ccccc2C(=O)O)c1 18.3 µM
O=C(Nc1cccc(-c2nc3ccccc3s2)c1)C1=COCCO1 18.3 µM
O=C(O)c1cccc(NC(=O)c2ccccc2NC(=O)c2ccccc2F)c1 18.3 µM
Cn1c(N/N=C/c2cc3ccccc3nc2Cl)nc2ccccc21 0.058 µM
COc1ccc2nc(NC(=O)c3ccc([N+](=O)[O-])o3)sc2c1 3.66 µM
COc1ccc(-c2nc3ccccc3s2)cc1O 0.146 µM
COc1cccc(OC)c1C(=O)Nc1cccc(C(=O)Nc2cccc(C(=O)O)c2)c1 5.8 µM
Cc1c(C)c2ccc(OCC(=O)Nc3ccccn3)c(C)c2oc1=O 0.0116 µM
Cc1ccc(C(=O)Nc2cccc(C(=O)O)c2)cc1S(=O)(=O)N1CCCC1 0.058 µM
CCOc1ccc(C(=O)Nc2ccccc2C(=O)O)cc1 1.46 µM
Cc1ccc2sc(-c3ccc(NC(=O)c4cc(-n5cnnc5)ccc4Cl)cc3)nc2c1 6.51 µM
CC(=O)Nc1cccc(C(=O)Nc2ccccc2C(=O)O)c1 32.6 µM
O=C(O)c1ccc(NC(=O)c2ccccc2NC(=O)c2ccccc2Br)cc1 23.1 µM
O=C(O)c1ccccc1NC(=O)c1ccccc1Nc1ccccc1 18.3 µM
Cc1ccc(C(=O)O/N=C(\N)c2ccccn2)c(Cl)c1 0.0146 µM
O=C(COC(=O)c1ccccc1[N+](=O)[O-])c1ccc2c(c1)OCO2 0.0058 µM
Cc1c(NS(C)(=O)=O)cccc1-c1nc2ccccc2s1 8.19 µM
Cc1cccc(C(=O)Nc2ccccc2C(=O)Nc2ccc(C(=O)O)cc2)c1 11.6 µM

Potency, inactive:
COc1cc(OC)cc(C(=O)Nc2ccccc2-c2nc3ccccc3s2)c1
COc1ccc(-c2nc3ccccc3s2)cc1NC(=O)c1ccc(F)cc1
O=C(Nc1ccc(Cl)cc1-c1nc2ccccc2s1)c1ccco1
COc1ccc2nc(NC(=O)c3ccc(S(=O)(=O)N4CCCC(C)C4)cc3)sc2c1 (stereo not given)
COc1ccc2nc(NC(=O)CCc3ccc(OC)c(OC)c3)sc2c1
CC(C)Oc1ccc(C(=O)Nc2ccc(-c3nc4ccccc4s3)cc2)cc1
COc1c(C)cccc1C(=O)Nc1ccc(-c2nc3ccccc3s2)c(Cl)c1
O=C(Nc1ccccc1C(=O)O)c1cc(S(=O)(=O)NCc2ccccc2)ccc1Cl
CC(C)c1ccc(C(=O)Nc2ccc(-c3nc4ccccc4s3)c(Cl)c2)cc1
COc1ccc2nc(NC(=O)CCc3nc(-c4ccccc4F)no3)sc2c1
COc1ccc2nc(NC(=O)c3nc(S(=O)(=O)Cc4ccc(C)cc4)ncc3Cl)sc2c1
O=C(Nc1ccccc1C(=O)O)c1cc(S(=O)(=O)Nc2ccccc2)ccc1Cl
